Reference: PubChem BioAssay (EPA / NIEHS)
Where “and” joins values, the source holds several entries; their conditions need not be identical. Equal values may be shown once. Some structures have more than one record in an assay (separate samples or runs), and their calls can disagree. Calls of active or inactive are those of the source. Rule for the calls: active = hit-call score of the fitted dose curve at least 0.9, where 1 is the maximum; inactive = score below 0.9.

Legend:
[1] = APR_HepG2_CellLoss_72hr: Apredica 72-hour HepG2 Assay for Cell Loss (AID 2282915); settings: high-content imaging
Outline: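 HepG2 cells were exposed for 72 hr to compounds at 0.39–200 uM (ten concentrations, duplicate) in 0.5% v/v final DMSO. Nuclei were stained with Hoechst 33342 after 3.7% formaldehyde fixation, imaged at 20x, and counted; fits bidirectional versus DMSO.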

[2] = APR_HepG2_P-H2AX_72hr: Apredica 72-hour HepG2 Assay for H2AX Phosphorylation (AID 2282916); settings: imaging, actives raise or lower the signal;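 note: phospho-histone H2A.x immunostain intensity per cell marking DNA damage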
Outline: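 Phospho-H2A.x imaging endpoint in HepG2 after 72 hr compound exposure (0.39–200 uM, duplicate wells). Activity derived by bidirectional curve fitting with DMSO as baseline.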

[3] = APR_HepG2_MitoMembPot_72hr: Apredica 72-hour HepG2 Assay for Mitochondrial Membrane Potential (AID 2282917); settings: imaging, actives raise or lower the signal
Outline: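 HepG2 cells exposed 72 h to compounds at 0.39–200 uM (0.5% v/v DMSO, duplicates); MitoTracker Red CMXRos 250 nM loaded 30 min before 3.7% formaldehyde fixation, imaged by HCS fluorescence. Bidirectional fit versus DMSO.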

[4] = APR_HepG2_MitoticArrest_72hr: Apredica 72-hour HepG2 Assay for Mitotic Arrest (AID 2282918); settings: high-content imaging, actives raise or lower the signal
Outline: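 HepG2, 72 hr exposure, 0.39–200 uM in duplicate, 0.5% v/v DMSO final. Formaldehyde-fixed, Triton-permeabilized, anti-phospho-histone H3/FITC plus Hoechst. ArrayScan imaging at 20x; curves fit bidirectionally against DMSO baseline.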

[5] = APR_HepG2_MicrotubuleCSK_72hr: Apredica 72-hour HepG2 Assay for Microtubule CSK Stabilty (AID 2282919); settings: HepG2 microtubule cytoskeleton, high-content imaging, actives raise or lower the signal
Outline: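 Ten-point dosing (0.39–200 uM, 0.5% DMSO) of HepG2 for 72 hr, with taxol as the cytoskeletal positive control. The cells were formaldehyde-fixed and then stained with alpha-tubulin/Cy5 and Hoechst. Imaging at 20x used a −2 um Z offset for tubulin.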

[6] = APR_HepG2_P-H2AX_24hr: Apredica 24-hour HepG2 Assay for H2AX Phosphorylation (AID 2282920); settings: high-content imaging, actives raise or lower the signal
Outline: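 HCS fluorescence imaging of phospho-H2A.x immunostain (with Hoechst 33342 nuclear counterstain) in HepG2 after 24 hr compound exposure; 10 concentrations, 0.39–200 uM, duplicate wells, 0.5% v/v DMSO. Gain or loss of signal fitted relative to DMSO baseline.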

[7] = APR_HepG2_StressKinase_72hr: Apredica 72-hour HepG2 Assay for Stress Kinase (AID 2282921); settings: HepG2 stress kinase (phospho-c-Jun) imaging, actives raise or lower the signal
Outline: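 Stress kinase signal reflects nuclear phospho-c-Jun staining in fixed, permeabilized cells exposed 72 h to compound at 0.39–200 uM; DMSO-normalized, fitted for increases or decreases.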

[8] = APR_HepG2_StressKinase_24hr: Apredica 24-hour HepG2 Assay for Stress Kinase (AID 2282922); settings: HepG2 stress kinase (phospho-c-Jun) imaging, actives raise or lower the signal
Outline: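 After 24 hr compound treatment (up to 200 uM, final DMSO 0.5% v/v), HepG2 cells are fixed and multiplex-labeled; phospho-c-Jun intensity is captured by high-content fluorescence imaging and analyzed relative to DMSO.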

[9] = APR_HepG2_p53Act_72hr: Apredica 72-hour HepG2 Assay for p53 Activation (AID 2282923); settings: high-content imaging, actives raise or lower the signal;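 note: average cellular p53 protein immunofluorescence intensity in HepG2 cells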
Outline: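 Fixed-cell p53 staining (sheep primary, Cy5 secondary) measured by fluorescence imaging following 72 hr treatment at 0.39–200 uM in 0.5% DMSO; DMSO served as negative control and baseline.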

[10] = APR_HepG2_MitoMass_72hr: Apredica 72-hour HepG2 Assay for Mitochondrial Mass (AID 2282924); settings: high-content imaging, actives raise or lower the signal;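 note: MitoTracker Red CMXRos stain intensity per cell imaged as mitochondrial mass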
Outline: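 Steps: treat HepG2 72 hr (0.39–200 uM, duplicate wells); load MitoTracker Red CMXRos, 250 nM, 30 min; fix with 3.7% formaldehyde, permeabilise with 0.5% Triton X-100; capture images, nuclei via Hoechst 33342; fit bidirectionally against DMSO.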

[11] = APR_HepG2_NuclearSize_72hr: Apredica 72-hour HepG2 Assay for Nuclear Size (AID 2282925); settings: high-content imaging, actives raise or lower the signal
Outline: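 Compounds (0.39–200 uM, final DMSO 0.5%) were applied to HepG2 for 72 hr. Cells were then formaldehyde-fixed, permeabilized and labelled with Hoechst 33342. Nuclear diameter was quantified from six images per well.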

[12] = ATG_CRE_CIS: Attagene CIS-FACTORIAL HepG2 Assay for human cAMP Responsive Element (CRE) binding protein 3 (AID 2282926); settings: HepG2 CRE cis-reporter, Attagene multiplexed mRNA; actives raise or lower the signal
Outline: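 Readout: fluorescently labelled reporter transcripts resolved by capillary electrophoresis after RT-PCR, taken 24 h post-dosing in transfected HepG2. Endogenous transcription factor activity drives each cis-element reporter; gain or loss of signal fitted relative to DMSO control.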

[13] = target: CCAAT/enhancer-binding protein beta (Homo sapiens) (UniProt P17676); experiment: ATG_C_EBP_CIS: Attagene CIS-FACTORIAL HepG2 Assay for human CCAAT/Enhancer Binding Protein (C/EBP) beta (AID 2282927); settings: HepG2 Attagene cis-factorial transcription factor reporter; actives raise or lower the signal
Chain of CCAAT/enhancer-binding protein beta (Homo sapiens) (P17676 whole entry, looked up): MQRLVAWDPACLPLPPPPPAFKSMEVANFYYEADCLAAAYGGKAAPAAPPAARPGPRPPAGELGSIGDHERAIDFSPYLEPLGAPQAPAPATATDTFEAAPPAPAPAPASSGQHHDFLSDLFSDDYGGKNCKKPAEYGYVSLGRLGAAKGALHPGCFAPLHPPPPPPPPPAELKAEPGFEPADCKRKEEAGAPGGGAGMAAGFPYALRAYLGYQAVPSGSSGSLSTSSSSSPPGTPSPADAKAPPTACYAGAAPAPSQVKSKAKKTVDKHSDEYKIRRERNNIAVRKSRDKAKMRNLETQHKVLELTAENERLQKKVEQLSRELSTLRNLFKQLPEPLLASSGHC
Outline: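 Following a 24 h incubation with test chemical, transfected HepG2 cells yielded RNA whose reporter transcripts were quantified by RT-PCR and fluorescent capillary electrophoresis, with DMSO serving as baseline for bidirectional fitting.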

[14] = ATG_CMV_CIS: Attagene CIS-FACTORIAL HepG2 Assay for human CMV (Internal Marker) (AID 2282928); settings: HepG2 CMV promoter reporter, transcription factor profiling; actives raise or lower the signal;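 note: endpoint acts as a background internal control marker rather than a target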
Outline: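 Reporter transcripts from transfected HepG2 cells are isolated after 24 h of chemical dosing, reverse-transcribed and amplified. Fragments labeled with 6-FAM are cut with HpaI and quantified by capillary electrophoresis; DMSO defines baseline.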

[15] = ATG_DR4_LXR_CIS: Attagene CIS-FACTORIAL HepG2 Assay for human Liver X Receptor (LXR), DR4 submotif (AID 2282929); settings: HepG2 Attagene DR4 cis-reporter, mRNA transcription; actives raise or lower the signal
Outline: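 Endogenous factor activity at a DR4 cis-element is read as reporter mRNA in transiently transfected HepG2 cells. Exposure lasts 24 h; transcripts are amplified, fluorescently labelled and sized by capillary electrophoresis, with DMSO as baseline.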

[16] = target: Aryl hydrocarbon receptor (Homo sapiens) (UniProt P35869); experiment: ATG_Ahr_CIS: Attagene CIS-FACTORIAL HepG2 Assay for human Aryl Hydrocarbon Receptor (Ahr) (AID 2282930); settings: HepG2 AhR cis-factorial reporter transcription; actives raise or lower the signal
Chain of Aryl hydrocarbon receptor (Homo sapiens) (P35869 whole entry, looked up): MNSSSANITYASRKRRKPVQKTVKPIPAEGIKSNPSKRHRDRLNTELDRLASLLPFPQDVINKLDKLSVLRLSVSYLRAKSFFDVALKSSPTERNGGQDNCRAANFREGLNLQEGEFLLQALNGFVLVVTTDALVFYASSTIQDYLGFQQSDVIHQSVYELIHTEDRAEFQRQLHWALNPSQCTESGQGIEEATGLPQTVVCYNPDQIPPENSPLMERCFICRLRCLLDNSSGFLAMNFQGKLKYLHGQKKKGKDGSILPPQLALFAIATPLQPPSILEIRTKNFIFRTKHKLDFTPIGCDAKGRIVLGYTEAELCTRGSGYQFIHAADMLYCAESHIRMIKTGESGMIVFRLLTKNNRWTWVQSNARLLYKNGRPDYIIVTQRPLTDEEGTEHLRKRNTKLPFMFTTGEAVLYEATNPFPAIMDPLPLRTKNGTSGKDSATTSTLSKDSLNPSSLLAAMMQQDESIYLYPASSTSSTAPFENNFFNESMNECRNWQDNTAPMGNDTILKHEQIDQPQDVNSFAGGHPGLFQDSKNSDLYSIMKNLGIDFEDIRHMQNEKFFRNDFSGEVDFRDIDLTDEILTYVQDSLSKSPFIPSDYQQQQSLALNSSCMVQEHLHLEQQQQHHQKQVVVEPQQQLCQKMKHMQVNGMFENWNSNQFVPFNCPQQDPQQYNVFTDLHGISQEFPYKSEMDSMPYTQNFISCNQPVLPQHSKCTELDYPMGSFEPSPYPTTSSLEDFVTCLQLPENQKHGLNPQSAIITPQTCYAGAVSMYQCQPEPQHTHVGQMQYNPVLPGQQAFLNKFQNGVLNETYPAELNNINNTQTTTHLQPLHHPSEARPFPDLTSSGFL
Outline: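 Values derive from bidirectional fitting against DMSO negative control. Underlying signal: cis-element reporter mRNA in transiently transfected HepG2, harvested 24 h post-dose and measured by RT-PCR plus capillary electrophoresis.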

[17] = ATG_AP_1_CIS: Attagene CIS-FACTORIAL HepG2 Assay for human Activator Protein 1 (AP-1) (AID 2282931); settings: HepG2 Attagene cis-factorial AP-1 reporter mRNA; actives raise or lower the signal
Outline: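 Fluorescence of labelled PCR fragments separated by capillary electrophoresis gives reporter mRNA levels. HepG2 with transfected cis-regulated reporter units, 24 h exposure; DMSO serves as baseline for bidirectional curve fits.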

[18] = ATG_AP_2_CIS: Attagene CIS-FACTORIAL HepG2 Assay for human Activator Protein 2 (AP-2) (AID 2282932); settings: HepG2 AP-2 cis-reporter, Attagene transcription factor profiling; actives raise or lower the signal
Outline: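 Assay in transfected HepG2 with promoter-regulated reporters, 24 h incubation after dosing. Signal is reporter mRNA fluorescence (RT-PCR, capillary electrophoresis), analysed for both increases and decreases relative to DMSO controls.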

[19] = ATG_BRE_CIS: Attagene CIS-FACTORIAL HepG2 Assay for human Bone Morphogenetic Protein (BMP) Response Element (BRE) (AID 2282933); settings: HepG2 BMP response element reporter, Attagene transcription factor profiling; actives raise or lower the signal
Outline: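 A HepG2 multiplex reporter system measured inducible reporter mRNA 24 h post-dosing. Detection: RT-PCR, 6-FAM primer extension, HpaI digestion, capillary electrophoresis. Activity fitted bidirectionally relative to DMSO.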

[20] = target: Retinoic acid receptor alpha (Homo sapiens) (UniProt P10276); experiment: ATG_DR5_RAR_CIS: Attagene CIS-FACTORIAL HepG2 Assay for human Retinoic Acid Receptor Alpha (RARE), DR5 submotif (AID 2282934); settings: HepG2 Attagene cis-factorial RARE DR5 reporter, mRNA; actives raise or lower the signal;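 for AC50: reporter responds to endogenous RAR alpha beta and gamma in HepG2 not RARA alone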
Chain of Retinoic acid receptor alpha (Homo sapiens) (P10276 whole entry, looked up): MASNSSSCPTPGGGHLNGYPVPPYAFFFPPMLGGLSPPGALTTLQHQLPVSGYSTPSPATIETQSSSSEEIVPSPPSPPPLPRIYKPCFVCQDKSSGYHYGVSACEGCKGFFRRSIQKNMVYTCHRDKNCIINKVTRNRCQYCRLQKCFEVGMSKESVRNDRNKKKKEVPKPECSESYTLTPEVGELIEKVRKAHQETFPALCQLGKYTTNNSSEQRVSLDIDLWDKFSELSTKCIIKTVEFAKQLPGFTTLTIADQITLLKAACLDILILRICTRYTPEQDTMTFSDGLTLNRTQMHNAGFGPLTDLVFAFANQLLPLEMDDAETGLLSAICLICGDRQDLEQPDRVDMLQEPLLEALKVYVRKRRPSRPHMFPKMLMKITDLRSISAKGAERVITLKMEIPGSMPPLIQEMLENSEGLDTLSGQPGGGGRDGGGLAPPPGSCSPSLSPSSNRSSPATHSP
Outline: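 Endpoint fitted in both directions relative to DMSO as negative control. It reflects DR5 cis-element reporter mRNA induction in transiently transfected HepG2 cells, measured 24 h after dosing through RT-PCR and fluorescent capillary electrophoresis.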

Measured: AC50

CCCC1COC(Cn2cncn2)(c2ccc(Cl)cc2Cl)O1 (configuration not stated)
inactive: [2] | [3] | [4] | [6] | [7] | [8] | [9] | [10] | [11] | [12] | [13] | [14] | [15] | [16] | [17] | [18] | [19] | [20]
active: [1] 76 µM | [5] 77.7 µM | [14] 50 µM | [16] 25 µM | [17] 50 µM | [19] 29.7 µM | [20] 6.97 µM

CCCCNC(=O)OCC#CI
active: [1] 1.45 µM and 7.9 µM | [4] 9.07 µM | [5] 18 µM | [10] 5.54 µM | [12] 29.7 µM | [13] 25.3 µM | [14] 67.7 µM | [15] 180 µM | [17] 181 µM | [18] 60.7 µM | [19] 25.2 µM | [20] 26.7 µM
inactive: [2] | [3] | [4] | [5] | [6] | [7] | [8] | [9] | [10] | [11] | [12] | [13] | [14] | [15] | [16] | [17] | [18] | [19] | [20]

CCOC(=O)CC(SP(=S)(OC)OC)C(=O)OCC (configuration not stated)
active: [1] 109 µM | [12] 26.6 µM | [17] 41.2 µM | [19] 69.2 µM and 28.1 µM
inactive: [2] | [3] | [4] | [5] | [6] | [7] | [8] | [9] | [10] | [11] | [12] | [13] | [14] | [15] | [16] | [17] | [18]

C=CCC1=C(C)C(OC(=O)C2C(C=C(C)C)C2(C)C)CC1=O (configuration not stated)
inactive: [2] | [3] | [4] | [5] | [6] | [7] | [8] | [9] | [10] | [11] | [12] | [13] | [14] | [15] | [16]
active: [1] 57.1 µM [middle of 4 runs] | [2] 53.8 µM and 47.5 µM | [4] 43.6 µM and 50 µM and 46 µM | [6] 38.1 µM | [7] 60.6 µM and 52.5 µM | [8] 32.4 µM | [9] 117 µM | [10] 66.4 µM | [12] 48.8 µM [middle of 5 runs] | [13] 70.3 µM and 111 µM and 13.8 µM | [14] 35 µM [middle of 5 runs] | [15] 51.1 µM [middle of 4 runs] | [16] 43.6 µM and 105 µM | [17] 33.5 µM [middle of 6 runs] | [18] 167 µM
